DRD3 agonist – agonists of human D3 dopamine receptor. D3R DiscoveRx beta-arrestin cells, luminescence, 90 min. max activation, %. 0.58% of 410,000 active. P35462; in the data active = max activation above about 30%; also: 0% is about no effect
Target sequence (P35462 whole entry, looked up): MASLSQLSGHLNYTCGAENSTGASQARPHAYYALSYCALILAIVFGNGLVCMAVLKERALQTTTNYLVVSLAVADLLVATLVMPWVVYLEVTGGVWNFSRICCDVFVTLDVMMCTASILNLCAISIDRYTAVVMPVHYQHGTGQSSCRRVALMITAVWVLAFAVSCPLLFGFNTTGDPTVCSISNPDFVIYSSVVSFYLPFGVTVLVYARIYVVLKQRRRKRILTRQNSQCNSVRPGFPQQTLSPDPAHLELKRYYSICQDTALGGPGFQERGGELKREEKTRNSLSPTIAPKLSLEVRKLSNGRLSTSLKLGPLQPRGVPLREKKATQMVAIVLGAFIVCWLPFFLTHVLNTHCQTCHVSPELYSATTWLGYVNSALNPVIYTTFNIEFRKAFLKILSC
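Agonist mode: compounds and dopamine controls were applied to plated cells for 90 min at 37 degrees C after an overnight attachment at 1500 cells/well. Luminescent read-out followed 30 - 60 minutes at room temperature with DiscoveRx detection reagent.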
D3 antag – antagonists of human D3 dopamine receptor; P35462; D3R cells, DiscoveRx beta-arrestin luminescence, antagonist mode; stronger effect = lower value; max response, negative = inhibition, %; 2.5% of 360,000 active; AID 652054; in the data active = max response below about -50%; inconclusive = no clear call, values can overlap the other calls; also: % is scaled to controls: 0 for no effect and ±100 for the full control effect
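Cells expressing the human receptor were seeded at 1500 cells/well, incubated overnight at 37 degrees C in 5% CO2, then exposed to library compounds with dopamine controls for 90 minutes at 37 degrees C before luminescent detection.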
uPA surface inh – cell surface uPA generation inhibition | cell surface uPA generation assay, qHTS | Potency, µM (top dose mostly 38.3 µM), without a hit: at the top dose activity change, negative = inhibition, hits mostly inhibitors | 0.31% of 330,000 active; active = well fitted inhibition curve with a large enough effect; inconclusive = small, poorly fitted or top-dose-only effect; inactive = no such curve, though single readings can be large or run the other way; tested in mouse RAW 264.7 cells; also: potency is read from the fitted curve at half-maximal effect; % is scaled to controls: 0 for no effect and ±100 for the full control effect; nearly all actives have a fitted effect of over 55% in size
RGS4 inhibitor – human RGS4 inhibition; P49798; Transcreener GDP fluorescence polarization, RGS4-accelerated GTP hydrolysis; Potency, µM (top dose mostly 114 µM), for inactives: at the highest dose activity change, negative = inhibition, usual class: inhibitors; 0.039% of 390,000 active; active = well fitted inhibition curve with a large enough effect; inconclusive = small, poorly fitted or top-dose-only effect; inactive = no such curve, though single readings can be large or run the other way; also: potency is read from the fitted curve at half-maximal effect; % is scaled to controls: 0 for no effect and ±100 for the full control effect; nearly all actives have a fitted effect of over 75% in size
Target sequence (P49798 whole entry, looked up): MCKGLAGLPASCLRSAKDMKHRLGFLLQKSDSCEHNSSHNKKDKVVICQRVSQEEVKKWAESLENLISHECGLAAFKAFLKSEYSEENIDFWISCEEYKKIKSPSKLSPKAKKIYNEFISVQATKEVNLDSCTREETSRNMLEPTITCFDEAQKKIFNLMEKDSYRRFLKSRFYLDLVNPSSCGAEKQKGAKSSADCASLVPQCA
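MLSMR compounds (23 nl, pin-transferred) preincubated 10 min at room temperature with a 500nM (2x) first reagent, then RGS4 at 900nM (2x) plus Transcreener GDP mix added; fluorescence polarization (620/688 nm) read before and after 90 min at 30 °C.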
The depositor's hits bear a star; ! = not confirmed by another sample; [ ] = dose if it differs, or a comment. The list is not random: actives were taken first. Their share in the collection is about 3.1%.

For CCCCN(C)c1c(C)nc2ccc(C(=O)N(C)CCN(C)C)cn12 the results were DRD3 agonist -12.8 and D3 antag -71.4*.
`COc1ccc(C(CNC(=O)COc2cccc(C)c2)N2CCCC2)cc1` (configuration not stated) gave DRD3 agonist -2.5, D3 antag -75.7*, uPA surface inh -27.0% and RGS4 inhibitor -6.4%.
CC(C)CC(NC(=O)C1CCCCC1)C(=O)Nc1cccc(C(F)(F)F)c1 (configuration not stated) was read as DRD3 agonist 6.3 and RGS4 inhibitor -4.7%.
CCOc1ccc(C(C)(C)C)cc1S(=O)(=O)n1nc(C)cc1C was read as DRD3 agonist -0.8, D3 antag -50.2*, uPA surface inh 0.6% and RGS4 inhibitor -6.9%.
Screening CC1=NN(c2ccccc2)C(=O)/C1=C/C=C/C=C/N(C)C returned DRD3 agonist -15.8, D3 antag -69.0*, uPA surface inh -5.5% and RGS4 inhibitor -25.7%.
For CCN1CCN(c2ncc(C(=O)Nc3cc(Cl)ccc3OC)c3ccccc23)CC1 the results were DRD3 agonist -8.7, D3 antag 6.6, uPA surface inh 1.1% and RGS4 inhibitor 8.1%.
Screening CC(=O)NCCc1c(Cc2ccccc2)[nH]c2ccccc12 returned RGS4 inhibitor 26.7µM*!.
`CC1CCCCN1S(=O)(=O)c1cc2c3c(c1)CC(=O)N3CCC2` (configuration not stated) gave DRD3 agonist -1.8 and RGS4 inhibitor -1.1%.
COc1cccc(CNC(=O)c2cc(C)nc3c2c(C)nn3-c2ccc(C)cc2)c1 was read as DRD3 agonist 36.6* and RGS4 inhibitor -2.9%.
Screening CCOC(=O)c1nc(NCc2ccc(Cl)cc2)c2c(C)noc2n1 returned DRD3 agonist 17.1 and RGS4 inhibitor 16.2%.
`CC(=O)Nc1ccn(C2CC3OCC(NC(=O)C4CCCN4C(=O)OC(C)(C)C)C3O2)c(=O)n1` (configuration not stated) gave RGS4 inhibitor 6.3%.
`COc1ccc2[nH]c3c(c2c1)CCN1C(=O)N([C@@H](C)C(=O)NCc2ccc(C)cc2)C(=O)[C@]31C` gave DRD3 agonist 31.5*, D3 antag 1.7, uPA surface inh 8.7% and RGS4 inhibitor 5.1%.
Screening Cc1cccc(C)c1NC(=O)c1oc2c(c1C)-c1nn(Cc3ccccc3)cc1CC2 returned DRD3 agonist 1.1 and RGS4 inhibitor 25.4%.
For N#Cc1ccccc1CSc1nc(O)cc(=O)[nH]1 the results were DRD3 agonist -4.4, D3 antag 0.4, uPA surface inh -2.3% and RGS4 inhibitor -25.7%.
COc1ccccc1N1CCN(CCCN2C(=O)C3CCCCN3C2=O)CC1 (configuration not stated) was read as DRD3 agonist -11.8, D3 antag -65.6*, uPA surface inh 5.5% and RGS4 inhibitor 3.3%.
`CC(C)CCn1c(=O)c2cccnc2n(CC(=O)Nc2ccc(F)cc2)c1=O` gave DRD3 agonist -15.0 and RGS4 inhibitor 25.7%.
For COC(=O)c1cc2occc2n1CC(=O)Nc1ccc(C)cc1Cl the results were DRD3 agonist 4.2 and RGS4 inhibitor -4.9%.
`CN1CCN(C(CNC(=O)c2ccccc2)c2ccc3c(c2)OCO3)CC1` (configuration not stated) gave DRD3 agonist -14.4 and RGS4 inhibitor 3.1%.
COc1ccc(C(=O)Oc2ccc(C(c3c(C)[nH][nH]c3=O)c3c(C)[nH][nH]c3=O)cc2)cc1 was read as DRD3 agonist 2.7 and RGS4 inhibitor -44.3%.
For CCN1CCN(C(c2ccc(F)cc2)c2c(O)cc(C)n(CCOC)c2=O)CC1 (configuration not stated) the results were DRD3 agonist 5.6 and RGS4 inhibitor 6.5%.
COc1ccc(C(=O)/C(=C\c2ccco2)N2C=CC=CC2=C(C#N)C#N)cc1 was read as DRD3 agonist -11.5, D3 antag -64.6*, uPA surface inh 1.9% and RGS4 inhibitor inconclusive.
For COc1ccc(Br)cc1CN1CCN(Cc2c[nH]c3ccccc23)CC1 the results were DRD3 agonist -49.5, D3 antag -89.9*, uPA surface inh -8.5% and RGS4 inhibitor -26.2%.
Cc1ccc(OCCCOc2cccc3cccnc23)cc1C was read as DRD3 agonist 8.1, D3 antag 6.8, uPA surface inh 6.4% and RGS4 inhibitor -26.3%.
COCCn1c(SCc2cnc(-c3ccccc3)s2)nnc1-c1ccncc1 was read as DRD3 agonist -4.7, D3 antag 5.7, uPA surface inh 2.7% and RGS4 inhibitor 2.6%[11.4 µM].
Screening Cc1nn(-c2cccc(Cl)c2)c2nc(-c3ccco3)cc(C(=O)O)c12 returned DRD3 agonist 5.1, D3 antag 2.9, uPA surface inh 3.9% and RGS4 inhibitor -15.4%.
For c1ccc(COc2ccc(CN3CCN(c4ccccn4)CC3)cc2)cc1 the results were DRD3 agonist 50.9*, D3 antag -15.7, uPA surface inh 0.1% and RGS4 inhibitor -21.5%.
For O=C(CNC(=O)c1ccc(Cl)cc1)NC1CCCCC1 the results were DRD3 agonist -19.4, D3 antag -58.7*, uPA surface inh 4.1% and RGS4 inhibitor -16.2%.
`Cc1ccc2c(c1)-c1c(cnc3cc(-c4ccccc4)nn13)CO2` gave DRD3 agonist 1.4 and RGS4 inhibitor 9.9%.
For CC1CCN(CCCNC(=O)c2n[nH]c(=O)c3ccccc23)CC1 the results were DRD3 agonist 0.5, D3 antag -61.8*, uPA surface inh 0.5% and RGS4 inhibitor 23.7%.
CCc1nnc(N2CCN(c3ncnc4c3oc3ccccc34)CC2)s1 was read as DRD3 agonist 0.4, D3 antag 12.7, uPA surface inh 0.3% and RGS4 inhibitor 1.6%.
For CCOC(=O)c1nnc(-c2ccc(C)cc2)nc1Sc1ccccc1Cl the results were DRD3 agonist 5.7, D3 antag -84.8*, uPA surface inh -2.1% and RGS4 inhibitor 12.7%.
For CC1CCc2c(sc(NC(=O)Cn3nnc(-c4ccc(C(F)(F)F)cc4)n3)c2C#N)C1 (configuration not stated) the results were DRD3 agonist 6.3 and RGS4 inhibitor 3.7%.
Screening Nc1ncnc2c1ncn2[C@@H]1O[C@H](CNC(=O)[C@@H](N)CO)[C@@H](O)[C@H]1O returned DRD3 agonist 4.9, D3 antag -12.8, uPA surface inh 7.2% and RGS4 inhibitor -6.4%.
Screening O=C(NCC(c1ccco1)N1CCN(c2ccccc2F)CC1)C(=O)NC1CC1 (configuration not stated) returned DRD3 agonist 6.8, D3 antag 1.9, uPA surface inh 0.2% and RGS4 inhibitor -2.1%.
`CCn1c(CN2CCC(C)CC2)nc2cc(NC(=O)COc3ccc([N+](=O)[O-])cc3)ccc21` gave DRD3 agonist -13.3 and RGS4 inhibitor -2.8%.
O=C(NCCN1CCc2ccccc2C1)Nc1ccc([N+](=O)[O-])cc1 was read as DRD3 agonist -15.3, D3 antag -27.9, uPA surface inh 6.4% and RGS4 inhibitor -1.7%.
For Oc1ccc(C[C@H]2CN([C@@H](Cc3ccccc3)CN3CCCC3CN3C(=S)NC[C@@H]3Cc3ccccc3)C(=S)N2CCc2ccccc2)cc1 (some centres not stated) the results were DRD3 agonist 0.4 and D3 antag 5.2.
`O=C(NCCN1CCC(n2c(=O)[nH]c3ccccc32)CC1)c1ccc(F)cc1Cl` gave DRD3 agonist -16.5 and D3 antag -76.6*.
